Test results published in ChEMBL document CHEMBL4303122, “Identification of potential treatments for COVID-19 through artificial intelligence-enabled phenomic analysis of human cells infected with SARS-CoV-2” (2020).
The full ranking holds about 1,600 compounds; the median of “Hit score” is about 0.13, and the highest 2% start at about 0.46. For the sample, the highest values were picked, then their nearest neighbours and some compounds at random.

Test system: SARS-CoV-2
Test: Antiviral activity against SARS-CoV-2 (USA-WA1/2020 strain) measured by imaging in HRCE cells at MOI 0.4 after 96 hrs (reported as hit score from 0-1 for on-disease vs off-disease activity: scores >0.6 considered hits)
Assay type: functional, Homo sapiens

| SMILES | Hit score |
| --- | --- |
| C=C1CC[C@H](O)C/C1=C/C=C1\CCC[C@]2(C)[C@@H]([C@H](C)CCCC(C)C)CC[C@@H]12 [CHOLECALCIFEROL] | 0.2186 |
| CO[C@@]1(NC(=O)CSC[C@@H](N)C(=O)O)C(=O)N2C(C(=O)O)=C(CSc3nnnn3C)CS[C@@H]21 [CEFMINOX] | 0.1316 |
| COC(=O)OCOc1c2n(ccc1=O)N([C@@H]1c3ccccc3SCc3c1ccc(F)c3F)[C@@H]1COCCN1C2=O [BALOXAVIR MARBOXIL] | 5.7e-05 |
| Cl.OC[C@H]1NC[C@@H](O)[C@@H](O)[C@@H]1O | 0.1457 |
| C[C@H](CCC(=O)O)[C@H]1CC[C@H]2[C@@H]3[C@H](O)C[C@@H]4C[C@H](O)CC[C@]4(C)[C@H]3C[C@H](O)[C@]12C [CHOLIC ACID] | 0.1604 |
| CCCCC(F)(F)[C@@]1(O)CC[C@H]2[C@@H](CC(=O)[C@@H]2CCCCCCC(=O)O)O1 [LUBIPROSTONE] | 0.08446 |
| C[C@H]1C[C@@H]2[C@H]([C@@H](O)C[C@@]3(C)[C@H]2CC[C@]3(O)C(=O)CO)[C@@]2(C)C=CC(=O)C=C12 [METHYLPREDNISOLONE] | 0.1629 |
| Cc1c(O)cccc1C(=O)N[C@@H](CSc1ccccc1)[C@H](O)CN1C[C@H]2CCCC[C@H]2C[C@H]1C(=O)NC(C)(C)C | 0.1621 |
| O=C(CNc1cccc(Cl)c1)NC1CCCN(c2ncnc3[nH]ccc23)C1 (stereo not drawn) | 0.1071 |
| COc1cc([C@@H]2c3cc4c(cc3[C@@H](O[C@@H]3O[C@@H]5CO[C@@H](C)O[C@H]5[C@H](O)[C@H]3O)[C@H]3COC(=O)[C@H]23)OCO4)cc(OC)c1OP(=O)(O)O [ETOPOSIDE PHOSPHATE] | 0.05858 |
| CO[C@H]1/C=C/O[C@@]2(C)Oc3c(C)c(O)c4c(O)c(cc(O)c4c3C2=O)NC(=O)/C(C)=C\C=C\[C@H](C)[C@H](O)[C@@H](C)[C@@H](O)[C@@H](C)[C@H](OC(C)=O)[C@@H]1C [RIFAMYCIN] | 0.1815 |
| Nc1nc(=O)c2c([nH]1)NC[C@H](CNc1ccc(C(=O)N[C@@H](CCC(=O)O)C(=O)O)cc1)N2C=O [LEVOLEUCOVORIN] | 0.1157 |
| CS(=O)(=O)c1ccc(C(=O)Nc2ccc(Cl)c(-c3ccccn3)c2)c(Cl)c1 [VISMODEGIB] | 0.5244 |
| CC(C)(C)CC(C)(C)c1ccc(OCCOCC[N+](C)(C)Cc2ccccc2)cc1 [BENZETHONIUM] | 0.03086 |
| CC[C@]1(O)C[C@H]2CN(CCc3c([nH]c4ccccc34)[C@@](C(=O)OC)(c3cc4c(cc3OC)N(C=O)[C@H]3[C@@](O)(C(=O)OC)[C@H](OC(C)=O)[C@]5(CC)C=CCN6CC[C@]43[C@@H]65)C2)C1 [VINCRISTINE] | 0.4904 |
| O=[N+]([O-])c1cncn1CCN1CCOCC1 [NIMORAZOLE] | 0.1444 |
| O=C(Nc1c(Cl)cncc1Cl)c1ccc(OC(F)F)c(OCC2CC2)c1 [ROFLUMILAST] | 0.1334 |
| Cc1ccc(NC(=O)C2(c3ccc4c(c3)OC(F)(F)O4)CC2)nc1-c1cccc(C(=O)O)c1 [LUMACAFTOR] | 0.04797 |
| Cc1nc(NC(=O)N2CCC[C@H]2C(N)=O)sc1-c1ccnc(C(C)(C)C(F)(F)F)c1 [ALPELISIB] | 0.6194 |
| CC(C)(C)NCC(O)COc1ccc(NC(=O)NC2CCCCC2)cc1 (stereo not drawn) [TALINOLOL] | 0.1441 |

| SMILES | Hit score |
| --- | --- |
| CC(C)(CO)c1cc2cc(NC(=O)C3(c4ccc5c(c4)OC(F)(F)O5)CC3)c(F)cc2n1C[C@@H](O)CO [TEZACAFTOR] | 0.1873 |
| COc1ccc(-c2cc(=O)c3c(O)c(OC)c(O)cc3o2)cc1OC [EUPATILIN] | 0.2352 |
| N#Cc1c(N2C[C@@H]3NCCO[C@H]3C2)c(F)cc2c(=O)c(C(=O)O)cn(C3CC3)c12 [FINAFLOXACIN] | 0.04952 |
| CC(C)NCC(O)COc1cccc2[nH]ccc12 (stereo not drawn) [PINDOLOL] | 0.3758 |
| Cc1oc(=O)oc1COC(=O)C1=C([C@H]2CCCO2)S[C@@H]2[C@@H]([C@@H](C)O)C(=O)N12 [FAROPENEM MEDOXOMIL] | 0.000691 |
| C=C1[C@H](CO)[C@@H](O)C[C@@H]1n1cnc2c(=O)[nH]c(N)nc21.O | 0.1346 |
| C=CCN1CC[C@]23c4c5ccc(O)c4O[C@H]2[C@@H](OCCOCCOCCOCCOCCOCCOCCOC)CC[C@@]3(O)[C@H]1C5 [NALOXEGOL] | 0.106 |
| CCOC(=O)CSCCC1NC(C(=O)O)CS1 (stereo not drawn) [LETOSTEINE] | 0.08225 |
| Cl.OC(CNCC(O)C1CCc2cc(F)ccc2O1)C1CCc2cc(F)ccc2O1 (stereo not drawn) [NEBIVOLOL HYDROCHLORIDE] | 0.4783 |
| C[C@H]1c2cccc(O)c2C(=O)C2=C(O)[C@]3(O)C(=O)C(C(N)=O)=C(O)[C@@H](N(C)C)[C@@H]3[C@@H](O)[C@@H]21.O [DOXYCYCLINE] | -0.02175 |
| CC[C@@H]1/C=C(\C)C[C@H](C)C[C@H](OC)[C@H]2O[C@@](O)(C(=O)C(=O)N3CCCC[C@H]3C(=O)O[C@H](/C(C)=C/[C@@H]3CC[C@H](Cl)[C@H](OC)C3)[C@H](C)[C@@H](O)CC1=O)[C@H](C)C[C@@H]2OC [PIMECROLIMUS] | 0.2951 |
| COc1cccc(Nc2c(C(N)=O)cnc3c(C)cc(S(=O)(=O)c4cccc(C(=O)N(C)C)c4)cc23)c1 [GSK-256066] | -0.006373 |
| CC(=O)[C@@]1(O)CC[C@H]2[C@@H]3C[C@H](C)C4=CC(=O)CC[C@]4(C)[C@H]3CC[C@@]21C | 0.2069 |
| C[C@]12CC[C@H]3[C@@H](CC[C@@]45O[C@@H]4C(O)=C(C#N)C[C@]35C)[C@@H]1CC[C@@H]2O [TRILOSTANE] | 0.3178 |
| CCCN[C@@H]1CCc2nc(N)sc2C1 [DEXPRAMIPEXOLE] | 0.07275 |
| COc1ccc(C(=O)N2CCN(c3ccc4c(c3)CCC(=O)N4)CC2)cc1OC [VESNARINONE] | 0.09463 |
| O=C(O)COCCN1CCN([C@H](c2ccccc2)c2ccc(Cl)cc2)CC1 [LEVOCETIRIZINE] | -0.05445 |
| N[C@@H]1[C@H]2CN(c3nc4c(cc3F)c(=O)c(C(=O)O)cn4-c3ccc(F)cc3F)C[C@@H]12 [TROVAFLOXACIN] | 0.134 |
| CC(C)(C)NC[C@H](O)COc1nsnc1N1CCOCC1 [TIMOLOL] | 0.174 |
| C#C[C@]1(OC(C)=O)CC[C@H]2[C@@H]3CCC4=CC(=O)CC[C@@H]4[C@H]3CC[C@@]21C [NORETHINDRONE ACETATE] | 0.06494 |

| SMILES | Hit score |
| --- | --- |
| Cc1ccc(/C=C2/C(=O)C3(C)CCC2C3(C)C)cc1 (stereo not drawn) [ENZACAMENE] | 0.1975 |
| Cc1cc(-c2ccc(/N=N/c3ccc4c(S(=O)(=O)[O-])cc(S(=O)(=O)[O-])c(N)c4c3O)c(C)c2)ccc1/N=N/c1ccc2c(S(=O)(=O)[O-])cc(S(=O)(=O)[O-])c(N)c2c1O.[Na+].[Na+].[Na+].[Na+] [EVANS BLUE] | 0.2486 |
| CCOc1nc2cccc(C(=O)O)c2n1Cc1ccc(-c2ccccc2-c2noc(=O)[nH]2)cc1 [AZILSARTAN] | 0.1513 |
| CCCCCCC(=O)O[C@H]1CC[C@H]2[C@@H]3CCC4=CC(=O)CC[C@]4(C)[C@H]3CC[C@]12C [TESTOSTERONE ENANTHATE] | 0.1237 |
| COc1ccc2c(c1)c(CC(=O)OCC(C(=O)O)c1ccccc1)c(C)n2C(=O)c1ccc(Cl)cc1 (stereo not drawn) | 0.05914 |
| Cc1ccccc1C(=O)Nc1ccc(C(=O)N2CCCC(N(C)C)c3ccccc32)cc1 (stereo not drawn) [MOZAVAPTAN] | 0.1836 |
| CCC(C)(C)C(=O)O[C@H]1C[C@@H](C)C=C2C=C[C@H](C)[C@H](CC[C@@H]3C[C@@H](O)CC(=O)O3)[C@H]21 [SIMVASTATIN] | 0.1206 |
| O=C(O)CCC/C=C\CC1C(O)CC(O)C1/C=C/C(O)COc1cccc(Cl)c1 (stereo not drawn) [CLOPROSTENOL] | -0.03107 |
| C/C=C/C[C@@H](C)[C@@H](O)[C@H]1C(=O)N[C@@H](CC)C(=O)N(C)CC(=O)N(C)[C@@H](CC(C)C)C(=O)N[C@@H](C(C)C)C(=O)N(C)[C@@H](CC(C)C)C(=O)N[C@@H](C)C(=O)N[C@H](C)C(=O)N(C)[C@@H](CC(C)C)C(=O)N(C)[C@@H](CC(C)C)C(=O)N(C)[C@@H](C(C)C)C(=O)N1C [CYCLOSPORINE] | 0.07198 |
| COc1ccc2c(O[C@@H]3C[C@H]4C(=O)N[C@]5(C(=O)NS(=O)(=O)C6CC6)C[C@H]5/C=C\CCCCN(C)C(=O)[C@@H]4C3)cc(-c3nc(C(C)C)cs3)nc2c1C | 0.1824 |
| OCC(O)COc1cccc2ccccc12 (stereo not drawn) | 0.1908 |
| C=C1/C(=C\C=C2/CCC[C@]3(C)[C@@H]([C@H](C)OCCC(C)(C)O)CC[C@@H]23)C[C@@H](O)C[C@@H]1O [MAXACALCITOL] | -0.1282 |
| OC[C@H]1O[C@@](CO)(O[C@H]2O[C@H](CO)[C@@H](O)[C@H](O)[C@H]2O)[C@@H](O)[C@@H]1O [SUCROSE] | 0.09545 |
| Cc1cc(S(=O)(=O)[O-])c2c(C)ccc(C(C)C)cc1-2.[Na+] [SODIUM GUALENATE] | 0.2044 |
| O=C(O)c1ccccc1C(=O)Nc1ccc(S(=O)(=O)Nc2nccs2)cc1 [PHTHALYLSULFATHIAZOLE] | 0.0541 |
| C#Cc1cccc(Nc2ncnc3cc4c(cc23)OCCOCCOCCO4)c1 [ICOTINIB] | 0.1043 |
| N#Cc1ccnc(N2C(=O)CC[C@H]2C(=O)N(c2cncc(F)c2)[C@H](C(=O)NC2CC(F)(F)C2)c2ccccc2Cl)c1 [IVOSIDENIB] | 0.2722 |
| CC(C)NCC(O)COc1cccc2[nH]c3ccccc3c12 (stereo not drawn) [CARAZOLOL] | 0.4815 |
